# Assay results from PubChem BioAssay AID1159580 (chemical genetic matrix, 2015).
# In all, about 5,500 compounds went through this assay and about 2,000 (36%) were called active. Roughly 18% stayed inconclusive and do not appear here. Some of the results follow. A number with no mark means an inactive call. No stated cut-off is given here; in the data, active means normalized growth mostly below about 0.91 (no sharp cut-off); inconclusive means no clear call, values can overlap the other calls; inactive means mostly above about 0.92.
# Assay: chemical genetic growth profiling, strain panel (AID 1159580);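 further: tested at 20 µM; growth read once vehicle control cultures reached saturation at 30 °C; 1 = growth at the plate median or of vehicle wells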
# Details: growth OD
smiles,measurement,setting,value
Nc1ccc(-n2nc(C(F)(F)F)cc2C(F)(F)F)cc1,normalized growth,"S. cerevisiae deletion strains, locus YAL013W, strain DEP1, stronger effect = lower value",1
same,normalized growth,"S. cerevisiae deletion strains, locus YBR229C, strain ROT2, stronger effect = lower value",0.986
same,normalized growth,"S. cerevisiae deletion strains, locus YDL101C, strain DUN1, stronger effect = lower value",1
same,normalized growth,"S. cerevisiae deletion strains, locus YDR150W, strain NUM1, stronger effect = lower value",0.902
same,normalized growth,"S. cerevisiae deletion strains, locus YEL061C, strain CIN8, stronger effect = lower value",0.998
same,normalized growth,"S. cerevisiae deletion strains, locus YGR078C, strain PAC10, stronger effect = lower value",1.01
same,normalized growth,"S. cerevisiae deletion strains, locus YGR229C, strain SMI1, stronger effect = lower value",0.99
same,normalized growth,"S. cerevisiae deletion strains, locus YHR030C, strain SLT2, stronger effect = lower value",0.661 (active)
same,normalized growth,"S. cerevisiae deletion strains, locus YHR087W, strain rtc3, stronger effect = lower value",1.01
same,normalized growth,"S. cerevisiae deletion strains, locus YJR043C, strain POL32, stronger effect = lower value",0.992
same,normalized growth,"S. cerevisiae deletion strains, locus YJR075W, strain HOC1, stronger effect = lower value",0.938
same,normalized growth,"S. cerevisiae deletion strains, locus YLR039C, strain RIC1, stronger effect = lower value",0.842
same,normalized growth,"S. cerevisiae deletion strains, locus YLR058C, strain SHM2 (second series), stronger effect = lower value",0.975
same,normalized growth,"S. cerevisiae deletion strains, locus YLR085C, strain ARP6, stronger effect = lower value",0.603 (active)
same,normalized growth,"S. cerevisiae deletion strains, locus YLR262C, strain YPT6, stronger effect = lower value",0.904
same,normalized growth,"S. cerevisiae deletion strains, locus YML094W, strain GIM5, stronger effect = lower value",0.975
same,normalized growth,"S. cerevisiae deletion strains, locus YMR219W, strain ESC1, stronger effect = lower value",0.986
same,normalized growth,"S. cerevisiae deletion strains, locus YMR263W, strain SAP30, stronger effect = lower value",0.963
same,normalized growth,"S. cerevisiae deletion strains, locus YNL153C, strain GIM3, stronger effect = lower value",1
same,normalized growth,"S. cerevisiae deletion strains, locus YNL298W, strain CLA4 (second series), stronger effect = lower value",0.855
same,normalized growth,"S. cerevisiae deletion strains, locus YNL322C, strain KRE1, stronger effect = lower value",0.969
same,normalized growth,"S. cerevisiae deletion strains, locus YNR030W, strain Alg12, stronger effect = lower value",0.951
same,normalized growth,"S. cerevisiae deletion strains, locus YOL006C, strain TOP1, stronger effect = lower value",0.866
same,normalized growth,"S. cerevisiae deletion strains, locus YPL055C, strain LGE1, stronger effect = lower value",0.929
same,normalized growth,"S. cerevisiae deletion strains, locus YPL241C, strain CIN2, stronger effect = lower value",0.825 (active)
same,normalized growth,"S. cerevisiae deletion strains, locus YPR135W, strain CTF4, stronger effect = lower value",0.694
same,normalized growth,"S. cerevisiae strains, strain wild type, stronger effect = lower value",0.974
